Source: PubChem BioAssay AID1903 (Southern Research Specialized Biocontainment Screening …, 2009)
Where “and” joins values, the source holds several entries; their conditions need not be identical. Identical values can stand only once. Among all 310,000 compounds or so, about 1,200 (0.39%) were called active. No rule for the calls is given here. Only a sample is shown. Measured potencies and affinities stand elsewhere.

These molecules were tested against Large T antigen (Simian virus 40) (UniProt P03070) (assay: TAg ATPase/helicase activity blockers – biochemical (AID 1903)). Conditions: SV40 large T antigen ATPase/helicase inhibition assay; at 20 µM; hits give high values.
Sequence of Large T antigen (Simian virus 40) (P03070 whole entry, looked up): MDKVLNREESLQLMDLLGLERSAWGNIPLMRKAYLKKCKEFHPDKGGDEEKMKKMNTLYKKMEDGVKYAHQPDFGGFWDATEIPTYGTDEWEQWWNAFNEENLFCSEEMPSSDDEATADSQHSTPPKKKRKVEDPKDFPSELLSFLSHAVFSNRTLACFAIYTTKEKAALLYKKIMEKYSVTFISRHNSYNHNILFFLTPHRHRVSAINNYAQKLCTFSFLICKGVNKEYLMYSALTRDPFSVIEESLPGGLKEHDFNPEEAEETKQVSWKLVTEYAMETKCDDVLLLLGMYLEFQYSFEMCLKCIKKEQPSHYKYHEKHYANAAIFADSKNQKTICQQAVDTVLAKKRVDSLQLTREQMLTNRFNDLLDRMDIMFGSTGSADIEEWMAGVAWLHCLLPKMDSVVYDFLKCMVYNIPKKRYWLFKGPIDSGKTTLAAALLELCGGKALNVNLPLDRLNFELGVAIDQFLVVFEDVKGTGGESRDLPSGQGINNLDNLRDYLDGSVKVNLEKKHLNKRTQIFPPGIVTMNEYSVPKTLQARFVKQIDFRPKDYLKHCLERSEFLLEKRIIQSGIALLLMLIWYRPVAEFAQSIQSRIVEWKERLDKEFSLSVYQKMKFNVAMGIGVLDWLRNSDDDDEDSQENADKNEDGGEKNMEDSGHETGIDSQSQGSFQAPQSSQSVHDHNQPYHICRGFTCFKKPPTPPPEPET

inhibition, inactive:
Cc1nc2ccccc2c(=O)n1-c1ccc(NS(=O)(=O)c2ccccc2)cc1 -1.73%
NC(=O)C1CCN(C(=O)c2cccc3ccccc23)CC1 16.8%
CCOC(=O)CC1C(=O)NCCN1C(=O)c1ccc(Cl)cc1Cl (stereo not given) 3.58%
Fc1ccc(C2c3cccn3CCN2C(=S)Nc2cccc(F)c2)cc1 (stereo not given) 6.14%
Cn1c(=O)c(C(=O)CN2CCN(S(=O)(=O)c3ccccc3)CC2)c(N)n(Cc2ccccc2)c1=O 2.73%
COC(=O)C1C(=O)c2c([nH]c(C(=O)OC3CCCCC3)c2C)CC1C (stereo not given) 0.84%
O=C1OC(c2ccc3c(c2)OCO3)N(C(=O)c2ccc(Cl)c(Cl)c2)c2ccccc21 (stereo not given) 10.3%
CCCC(=O)N(c1ccc2oc(=O)sc2c1)S(=O)(=O)c1ccccc1 22.9%
COc1ccc(C(CNC(=O)COc2ccccc2)N2CCOCC2)cc1 (stereo not given) 5.3%
CCCc1cc(=O)[nH]c(SCCCCN2C(=O)c3ccccc3C2=O)n1 16.4%
O=C(/C=C/c1ccc(O)cc1)c1c(O)cc(O)cc1O 3.62%
CC(C)c1ccc(/C=C/C(=O)O)cc1 15.3%
CC1Cc2ccccc2N1CC(=O)Nc1ccc(N2CCOCC2)cc1 (stereo not given) 27%
CC(Nc1ccc2c(c1)OCCO2)C(=O)N1c2ccccc2CC1C (stereo not given) 16.6%
c1ccc(-c2ccc3c(c2)NC(C2Nc4cc(-c5ccccc5)ccc4O2)O3)cc1 (stereo not given) 19.8%
O=C1CCNc2ccc(-c3ccccc3)cc21 5.5%
Nc1cccc2c1C(=O)N(Cc1cccc(Cl)c1)C2=O 1.68%
O=C1c2ccccc2C(=O)N1Cc1cc(Cl)c(O)c([N+](=O)[O-])c1 6.24%
O=C(c1cccs1)N1CCCC(N2CCN(c3ccc(F)cc3)CC2)C1 (stereo not given) 7.59%
Cn1c(=O)n(Cc2ccccc2F)c2ccccc21 9.44%
Nc1nc(O)c(N=Nc2ccc(S(N)(=O)=O)cc2)c(=O)[nH]1 -12.8%
NS(=O)(=O)c1ccc(N=Nc2ccc(O)c3ncccc23)cc1 13.3%
COc1ccc2[nH]c(=O)c(CN(CCO)S(=O)(=O)c3ccc4c(c3)OCCO4)cc2c1 -3.52%
O=[N+]([O-])c1ccc(O)c2ncccc12 -8.5% and 12.1%
O=[N+]([O-])c1cc(Cl)c(O)c2ncccc12 14.7%
COCc1cc(SC2CCCCC2)nc(C)n1 10.5%
O=C(CSc1nc2[nH]ncc2c(=O)[nH]1)Nc1nccs1 12.6%
CCN(CC1CCCO1)C(=O)CCc1nnc(CCc2ccc(OC)cc2)o1 (stereo not given) 0.66%
O=C1CCC(=O)N1c1nc2nc(-c3ccccc3)cc(-c3ccccc3)n2n1 3.94%
O=S(=O)(c1ccc(NC(=S)N2CCN(c3ccccc3F)CC2)cc1)N1CCOCC1 11.6%
CN1CCN(CC(=O)Nc2cc(S(=O)(=O)N3CCOCC3)ccc2Cl)CC1 8.7%
O=C(CN1CCN(c2ccc(O)cc2)CC1)Nc1cc(S(=O)(=O)N2CCCCC2)ccc1Cl 28.7%
CC(=O)N1CCN(CC(=O)Nc2cc(S(=O)(=O)N3CCOCC3)ccc2C)CC1 10.5%
COc1ccccc1N1CCN(C(=S)Nc2ccc(S(=O)(=O)N3CCOCC3)cc2)CC1 -0.03%
Cc1ccc(S(=O)(=O)N2CCN(CC(=O)Nc3ccc(N4CCOCC4)cc3)CC2)cc1C 10.9%
CC(NC(=O)Cn1c(NCCO)nc2ccccc21)c1ccccc1 (stereo not given) -0.56%
CCOc1ccc(C(=O)NC(C(=O)NCc2ccccc2OC)C(C)C)cc1 (stereo not given) 20.8%
Cc1ccc(CNC(=O)c2ccccc2NC(=O)CN2CC(C)OC(C)C2)cc1 (stereo not given) 2.54%
Cc1ccc(S(=O)(=O)N(C)C)cc1NC(=O)COC(=O)c1ccc2c(c1)NC(=O)CS2 2.57%
CC(CN1CCCCC1)OC(=O)c1ccc(Cl)cc1 (stereo not given) -0.49%
Cc1[nH]c2ccccc2c1-c1csc(NC(=O)CN2CCOCC2)n1 35.5%
Cc1[nH]c2ccccc2c1-c1csc(NC(=O)CSCCO)n1 23.2%
Cc1ccc(CNC(=O)COC(=O)c2cc3c(s2)CCC(C)C3)cc1 (stereo not given) 0.58%
C#CCOCCOCCOCCNc1nc(N2CCN(C(=O)Cn3cc(CCCN=C(N)N)nn3)CC2)nc(N2CCN(C(=O)[C@H](CCCCN)n3cc(CCCC)nn3)CC2)n1 10.3%
O=C(NC1CC1)c1scc2c1OCCO2 -3.94%
COc1cc(NC(=O)C/C(C)=N/NC(=O)C(OC)c2ccccc2)c(OC)cc1Cl (stereo not given) 7.44%
COc1ccc(CC(=O)N/N=C(\C)CC(=O)Nc2ccc3c(c2)OCCO3)cc1OC 8.47%
COC(C(=O)Nc1ccc(NC(=O)C(OC)c2ccccc2)cc1)c1ccccc1 (stereo not given) 0.71%
COc1ccc(CNC(=O)C/C(C)=N/NC(=O)Cc2ccc(OC)c(OC)c2)cc1 9.86%
CC(=O)NC(C)Cc1cn(Cc2ccccc2)c2ccccc12 (stereo not given) 19.1%
COC(=O)c1sc(NC(=O)c2cccc([N+](=O)[O-])c2)c(C(N)=O)c1C 9.65%
Cc1ccccc1CNCCCSc1ncccn1 11.1%
COc1ccc(CN2CCCCCC2)c(C)c1C 12.7%
CC(C)(C)c1cc2nc(N)nc(N)n2n1 8.32%
O=C(Nc1ccccc1Cl)c1ccc(COc2ccc3c(c2)CCC3)cc1 20.5%
CN(C(=O)CC(NC(=O)c1ccccc1Cl)c1ccccc1)c1ccccc1 (stereo not given) 12.8%
COc1cc2cccc(OC)c(=O)c2c(O)c1OC 2.12%
COc1cc2ccc3c(CCN(C)C)cc(OC)c(OC)c3c2cc1OC 6.37%
CC(=O)Nc1ccc(S(=O)(=O)Oc2ccccc2N2CCCCC2)cc1 2.71%
COc1ccccc1/C=N/NC(=O)CC(=O)NCCc1ccccc1 9.39%
COc1ccc(/C=N/NC(=O)CC(=O)NCCc2ccccc2)cc1OC -5.15%
CCOc1cc(/C=N/NC(=O)C2CCCC2)ccc1O 36.2%
CCOc1cc(/C=N/NC(=O)C(=O)N/N=C/c2ccc(O)c(OCC)c2)ccc1O 8.63%
CCOc1ccc(/C=N\NC(=O)CC(=O)NCCc2ccccc2)cc1 4.85%
COc1cc(/C=N/n2cnnc2)ccc1OC(=O)c1ccco1 24.8%
COc1cc(/C=N/n2cnnc2)ccc1OC(=O)c1cccnc1 27.4%
Cc1ccc(/C=N\NC(=O)CC(=O)NCCc2ccccc2)cc1 7.24%
CC(Nc1c[nH]c(=O)[nH]c1=O)c1ccccc1 (stereo not given) 28.4%
N#CC1=C(N)N2C(=C(C#N)C13CCCCC3)SC1CCCCC12O (stereo not given) 2.16%
CCc1cc(Cn2nc(-c3ccccc3)cc2C(=O)NCc2ccccc2OC)on1 2.01%
COc1ccccc1CC(NC(C)=O)C(=O)N1CCN(C(=O)Nc2ccccc2Cl)CC1 (stereo not given) 11.4%
Cc1ccc(NC(=O)c2ccc3nsnc3c2)c(C)c1 3.08%
O=C(NC(C1CC1)C1CC1)C1CCC(=O)N(CCCN2CCCC2=O)C1 (stereo not given) 8.58%
FC(F)(F)c1cccc(Nc2nc(N3CCOCC3)nc(N3CCOCC3)n2)c1 6.77%
COc1ccc(/C=C2\CCC(C3CCCC3)C2=O)c(OC)c1OC (stereo not given) 15.3%
Cc1ccc(S(=O)(=O)Nc2ccc(Oc3cccnc3)nc2)cc1 9.11%
CC(=O)Nc1ccc(SC[C@H](c2ccccc2)N2CCN(CCc3ccccc3)CCC2=O)cc1 16.3%
COc1ccc(-c2nnc(-c3cc4ccccc4oc3=O)o2)cc1 -1.16%
O=C(C1CCCN(Cc2cccc(Cl)c2)C1)N1CCCCC1 (stereo not given) 2.11%
COc1cc(SC)ccc1C(=O)Nc1ncc(Cl)cc1Cl -2.54%
CNC(=S)N/N=C/c1cn(CCOc2ccc(OC)cc2)c2ccccc12 6.11%
Cc1c(CN(C)C)c2c(n1Cc1ccccc1)C(=O)c1ccccc1-2 2.92%
CCOc1cc(/C=N/n2cnnc2)cc(Br)c1O 23.3%
CCOc1cc(/C=N/n2c(C)nnc2C)ccc1O 27.2%
Clc1ccccc1Cn1nc(-c2ccccc2)nc1-c1ccccc1 1.23%
Cn1ccnc1SCC(=O)Nc1cc(C(F)(F)F)ccc1N1CCOCC1 7.01%
COC(=O)c1ccc2c(=O)n(-c3ccc(OC)cc3)c(=S)[nH]c2c1 6.42%
O=C(COC(=O)CCC1CCCC1)NCc1ccc(Cl)cc1 17.3%
COC(=O)c1cn(CCOc2ccccc2F)c2ccccc12 1.53%
O=[N+]([O-])c1cn(Cc2ccc(Cl)cc2)cn1 1.06%
Cc1cccc(N2C(=O)/C(=C\c3ccc(C(=O)O)cc3)c3ccccc3C2=O)c1 36.5%
CCOc1cc(/C=C2\C(=O)N(c3cccc(C(F)(F)F)c3)C(=O)c3ccccc32)ccc1O 9.18%
CC(C)c1nnc(NC(=O)c2cccnc2)s1 2.86%
OC1CCN(C(=S)Nc2ccc(Oc3ccccc3)cc2)CC1 -15.6%
O=C(Nc1ccccc1)NC1(C(=O)N2CCC(O)CC2)CCCCC1 4.76%
